Reference: PubChem BioAssay (NCI)
This is part of a sample that, as a whole, favours compounds with a hit. Of some 79,000 tested, about 15% had one in any assay. No stated cut-off is given here; in the data, active means growth inhibition above about 70%; inactive means the rest.

Key:
[1] = NCI Yeast Anticancer Drug Screen. Data for the rad50 strain (AID 155);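 further: 0% = growth of vehicle-only cultures of the same strain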; details: S. cerevisiae rad50 strain growth inhibition; at 50.0 µM; hits give high values
Outline: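 DNA repair mutant yeast, compound exposure, growth read-out; inhibition is taken relative to vehicle.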

[2] = NCI Yeast Anticancer Drug Screen. Data for the mec2-1 strain (AID 157); details: S. cerevisiae mec2-1 strain, at 50.0 µM, hits give high values
Outline: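 Vehicle-treated cultures served as reference for growth inhibition of compound-exposed mec2-1 yeast.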

[3] = NCI Yeast Anticancer Drug Screen. Data for the sgs1 mgt1 strain (AID 161);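 further: 0% = growth of cultures given vehicle only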; details: S. cerevisiae sgs1 mgt1 strain, at 50.0 µM, hits give high values
Outline: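 Inhibition of yeast growth, normalised to vehicle-treated controls, is reported for a strain bearing genetic alterations in DNA damage repair.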

[4] = NCI Yeast Anticancer Drug Screen. Data for the bub3 strain (AID 167); details: S. cerevisiae bub3 mutant strain, at 50.0 µM, hits give high values
Outline: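 In this screen, a yeast mutant lacking normal mitotic checkpoint function is challenged with compound. Relative growth versus vehicle gives the inhibition value.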

[5] = NCI Yeast Anticancer Drug Screen. Data for the mlh1 rad18 strain (AID 175); details: S. cerevisiae mlh1 rad18 strain growth inhibition; at 50.0 µM; hits give high values
Outline: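 Vehicle-treated cultures served as the reference for growth inhibition in a yeast strain carrying DNA damage repair alterations exposed to each compound.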

Measured: growth inhibition

O=C(O)CC(C(=O)O)=C1CCCCC1
inactive: [1] 11.8% | [2] 13.4% | [3] 0.5% | [4] 8.75% | [5] -0.3%

Nc1ccc2nc3n(c(=O)c2c1)CCCCC3
inactive: [1] -25.1% | [2] -11.4% | [3] 1.4% | [4] 0.65% | [5] 10.8%

CN(C)c1nc(Cl)cc2nc(Cl)cn12
inactive: [1] 0.25% | [2] 5.7% | [3] 2.5% | [4] -8.15% | [5] 0.5%

CC(=O)Nc1cc(C)c(C(=O)OC(=O)c2cc(C)c(NC(C)=O)cc2C)cc1C
inactive: [1] 22.4% | [2] -10.1% | [3] 5.1% | [4] -0.85% | [5] 6.2%

O=C(CCCCC(=O)NC1c2ccccc2Oc2ccccc21)NC1c2ccccc2Oc2ccccc21
inactive: [1] 35.2% | [2] 12.1% | [3] 31% | [4] 9.25% | [5] 31.4%

O=c1[nH]cc(Cl)cc1[N+](=O)[O-]
inactive: [1] 10.8% | [2] 3.95% | [3] -1.4% | [4] -17.8% | [5] 1.7%

Cc1cc(CN(C)C)cc(C(C)C)c1O
inactive: [1] 1.85% | [2] -0.9% | [3] -12% | [4] 12.8% | [5] -3.95%

CSc1ncc(CO)c(Nc2ccc(F)cc2)n1
inactive: [1] -12.7% | [2] 8.7% | [3] -16.4% | [4] -14.9% | [5] -23.4%

CCCCCOc1ccc(/C=C\C(=O)O)cc1
inactive: [1] 11.3% | [2] 2.55% | [3] -11.2% | [4] -18.4% | [5] -6.35%

CCC1(c2ccccc2)CCCC/C1=N/NC(N)=O (centres undefined)
inactive: [1] 2.55% | [2] -16.6% | [3] -0.8% | [4] -6.05% | [5] -8.7%

CNc1c(F)cc(C#N)cc1F
inactive: [1] 12.1% | [2] 11.1% | [3] 1.75% | [4] 0.75% | [5] 10.8%

NC(=O)c1csc(Nc2csc(N)n2)n1
inactive: [1] -6.05% | [2] -15.5% | [3] -6.35% | [4] 18.8% | [5] -26.6%

COc1cccc2sc(-n3c(C)nc4ccccc4c3=O)nc12
inactive: [1] 33.5% | [2] 12.5% | [3] 54.8% | [4] 51.9% | [5] 40.5%

N#CC(=C1C=CC(=NO)C=C1)c1ccc(Cl)cc1
inactive: [1] -0.05% | [2] 2.5% | [3] 8.3% | [4] 20.9% | [5] 1.9%

N#CC(C#N)=C1C=CC=CC=C1
inactive: [1] 14.2% | [2] 5% | [3] 0.85% | [4] 8.75% | [5] -4.4%

COc1cccc(NC(=S)NCc2cccnc2)c1
inactive: [1] -13.4% | [2] -24.9% | [3] 9.1% | [4] -13.2% | [5] -5.3%

CC(c1ccccc1)N1COc2cc3c(cc2C1)OCN(C(C)c1ccccc1)C3 (centres undefined)
inactive: [1] -21.2% | [2] -2.95% | [3] -29.8% | [4] -6.8% | [5] -17.4%

Cc1ccc(NC(=O)C2C(=O)N(c3ccc(C)c(C)c3)C(=O)C2N=N)cc1C (centres undefined)
inactive: [1] 7.9% | [2] 34.8% | [3] 26.6% | [4] 0.35% | [5] 44.9%

CC1=CC(=O)C(=CN2C(=O)/C(=C\c3cccnc3)NC2=S)C(=O)O1
inactive: [1] -21.2% | [2] -12.2% | [3] -18.9% | [4] -3.7% | [5] -21.9%

CCOC(=O)C(=O)c1cn(C)c(=O)n(C)c1=O
inactive: [1] 12.1% | [2] 2.85% | [3] 1.3% | [4] 0.9% | [5] 10.6%

O=CC1=CCC2c3[nH]c4ccccc4c3CCN2C1 (centres undefined)
inactive: [1] 24.9% | [2] 20.5% | [3] 25.7% | [4] 28.2% | [5] 19.8%

O=C(C[N+]12CC=C(CO)C1C(O)CC2)c1ccc(Br)cc1 (centres undefined)
inactive: [1] 5.55% | [2] -6.25% | [3] -15.5% | [4] 3.35% | [5] -4%

CN1CCN(CC2C(=O)C3CCC2C3)CC1 (centres undefined)
inactive: [1] 4.6% | [2] -20.4% | [3] -18.4% | [4] -22.7% | [5] -10.3%

Cc1c(S)cnc2ccccc12
inactive: [1] -0.55% | [2] -6.25% | [3] 1.7% | [4] -14.8% | [5] 2.85%

CCCCCCCCC(=O)N1CCOCC1
inactive: [1] 17.4% | [2] 7.15% | [3] 18.3% | [4] -0.8% | [5] 8.8%

Cc1cc(C)c(NC(=O)NC2CCCCC2)c(C)c1
inactive: [1] 4.7% | [2] 7.05% | [3] 23.6% | [4] 34% | [5] 31.1%

COc1cc(/C=C/C(=O)N[C@@H]2C(=O)N3[C@@H]2SC(C)(C)[C@@H]3C(=O)O)cc(OC)c1OC
inactive: [1] -5.6% | [2] -18.4% | [3] -34.8% | [4] -7% | [5] -43.9%

OC1CCCC2OC2CC1 (centres undefined)
inactive: [1] 0.4% | [2] 6.55% | [3] -9.5% | [4] 7.25% | [5] 13.9%

CC1=CC(C)S(=O)(=O)C1 (centres undefined)
inactive: [1] -38.4% | [2] -46.2% | [3] -89.1% | [4] -57.8% | [5] -16.7%

COc1cc(C2C3=C(COC3=O)Oc3cc4c(cc32)OCO4)ccc1OC(C)=O (centres undefined)
inactive: [1] 20.7% | [2] 5.55% | [3] -13.8% | [4] -4.35% | [5] -5.2%

Cc1cccc(C2=N/C(=C\c3ccc4c(c3)OC(O)O4)C(=O)O2)c1 (centres undefined)
inactive: [1] -1.9% | [2] 6.55% | [3] 4.95% | [4] 7.05% | [5] -16.4%

O=S(=O)(O)c1cc(O)c(N=NC2S(=O)(=O)OCCOS2(=O)=O)c2ccccc12
inactive: [1] 7.45% | [2] 2.7% | [3] 31.2% | [4] 16.8% | [5] -4.05%

C[Si](C)(C)c1ccc(C(=O)O)cc1
inactive: [1] 7.3% | [2] 12.6% | [3] -3.35% | [4] -18.3% | [5] 10.2%

CCN(C(=S)Nc1cccc(OC)c1)c1ccccc1
inactive: [1] -17.2% | [2] -36.9% | [3] 18% | [5] -6.8%
